Screens from PubChem BioAssay.
In the library only some 1% were active in any assay of this set; here they are far more common.
Luc counter: Counterscreen for Luciferase (Kinase-Glo TM) Inhibition; Luciferin 4-monooxygenase (Photuris pensylvanica), Q27757; Kinase-Glo luciferase, ATP luminescence, 8 min; Potency, µM (top dose mostly 38.3 µM), for inactives: top-dose activity change, negative = inhibition, actives largely listed as inhibitors; 0.28% of 200,000 active; AID 1379, 2008; note: potency is the fitted concentration of half-maximal effect; % is set by controls: 0 for no effect and ±100 for the full control effect; nearly all actives have a fitted effect of over 60% in size
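Substrate mix (final 50 mM imidazole pH 7.2, 50 mM KCl, 7 mM MgCl2, 10 uM ATP, 0.01% Tween 20, 0.05% BSA) plus pin-tool compound, then Kinase-Glo detection mix; 8 min ambient, luminescence read.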
gsp ag: qHTS for Agonist of gsp, the Etiologic Mutation Responsible for Fibrous Dysplasia/McCune-Albright Syndrome: qHTS | gsp mutant cells, cAMP HTRF, 30 min | Potency, µM (top dose mostly 76.9 µM), inactives show top-dose activation (cAMP increase), actives largely listed as activators | 0.13% of 340,000 active; active = well fitted activation curve with a large enough effect; inconclusive = small, poorly fitted or top-dose-only effect, or another doubt; inactive = no such curve, though single readings can be large or run the other way; cell line not stated here;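 note: phosphodiesterase inhibitor Ro 20-1724 added with compounds to block cAMP breakdown; potency is the fitted concentration of half-maximal effect; nearly all actives have a fitted effect of over 60% in size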
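Cells stably selected in G418 were plated at 2000/well, grown 16-24 hr, then given compounds in DMSO with the PDE inhibitor […] (300 uM solution added) for 30 min at 37C; cAMP was read by HTRF.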
miR-21 reporter: qHTS Assay for Modulators of miRNAs and/orActivators of miR-21; HeLa miR-21 FLuc reporter, luciferase, 48 h; Potency, µM (titrated, usually from 38.3 µM), without a hit: at the top dose activity change, positive = activation, hits mostly activators; 340,000 tested, under 10 active; AID 2288, 2010;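 note: % of control where 0% means no effect; miR-21 action dims this reporter so a rising signal means less miR-21 action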
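Compounds were titrated across several concentrations (up to approximately 40 uM) and incubated 48 hours with HeLa miR-21-FLuc reporter cells (miR-21 target sequence downstream of FLuc, endogenous miR-21). Readout was firefly luciferase luminescence after lytic detection reagent.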
RXFP1 ag: qHTS Assay for Agonists of the Relaxin Receptor RXFP1; Relaxin receptor 1 (Homo sapiens), Q9HBX9; HEK293T-RXFP1 cAMP TR-FRET, 30 min; response scale: percent of porcine relaxin response, buffer zero; Potency, µM (highest dose often 57.5 µM), for inactives: at the top dose activation, usual class: activators; 0.3% of 370,000 active; AID 2676, 2010; note: potency is the fitted concentration of half-maximal effect; % is set by controls: 0 for no effect and ±100 for the full control effect; nearly all actives have a fitted effect of over 60% in size
Target sequence (Q9HBX9 whole entry, looked up): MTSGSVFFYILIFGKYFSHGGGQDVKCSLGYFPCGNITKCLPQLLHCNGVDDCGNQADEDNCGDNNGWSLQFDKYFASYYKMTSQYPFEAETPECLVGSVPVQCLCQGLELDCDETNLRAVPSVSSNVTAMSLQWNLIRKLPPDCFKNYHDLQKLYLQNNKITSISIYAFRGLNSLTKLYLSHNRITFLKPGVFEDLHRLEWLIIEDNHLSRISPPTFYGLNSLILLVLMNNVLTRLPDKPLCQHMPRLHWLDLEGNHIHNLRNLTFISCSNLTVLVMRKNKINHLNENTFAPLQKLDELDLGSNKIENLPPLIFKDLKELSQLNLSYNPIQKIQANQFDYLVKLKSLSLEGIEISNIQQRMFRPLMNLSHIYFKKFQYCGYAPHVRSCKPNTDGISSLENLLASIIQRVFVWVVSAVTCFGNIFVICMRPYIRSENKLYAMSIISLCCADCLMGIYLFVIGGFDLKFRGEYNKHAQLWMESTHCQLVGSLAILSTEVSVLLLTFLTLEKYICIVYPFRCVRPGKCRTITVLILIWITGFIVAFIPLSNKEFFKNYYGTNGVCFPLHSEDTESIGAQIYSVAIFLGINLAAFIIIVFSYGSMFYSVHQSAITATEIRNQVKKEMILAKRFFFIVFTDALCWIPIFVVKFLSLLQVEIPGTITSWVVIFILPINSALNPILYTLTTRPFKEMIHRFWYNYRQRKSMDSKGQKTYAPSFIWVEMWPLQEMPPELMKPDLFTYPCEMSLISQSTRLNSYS
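HEK293 cells stably expressing RXFP1, treated 30 min at 37C with compounds plus PDE4 inhibitor Ro 20174; cAMP measured by HTRF TR-FRET. Normalized to buffer and 29 nM porcine relaxin; EC50 by Hill fit.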
gsp antag: qHTS for Antagonists of gsp, the Etiologic Mutation Responsible for Fibrous Dysplasia/McCune-Albright Syndrome: qHTS; gsp-mutant cells, cAMP HTRF, 30 min; Potency, µM (doses to about 76.9 µM), for the others: at the highest dose activity change, negative = inhibition, most hits filed as inhibitors; 0.4% of 340,000 active; calls by dose curve; cell line not stated here;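 note: intracellular cAMP measured with PDE inhibitor Ro 20-1724 present during compound exposure; potency is the fitted concentration of half-maximal effect; % is set by controls: 0 for no effect and ±100 for the full control effect; nearly all actives have a fitted effect of over 65% in size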
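G418-selected cells were plated in DMEM/10% FBS for 16-24 h at 37C, then treated with compounds plus the PDE inhibitor […] (300 uM solution added) for 30 min at 37C. Intracellular cAMP was measured by HTRF after 30 min lysis at room temperature.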
RXFP1 antagonist: qHTS Assay for Antagonists of the Relaxin Receptor RXFP1; activity change, negative = inhibition, % at 57.5 µM; Relaxin receptor 1 (Homo sapiens), Q9HBX9; AID 1259400, 2018; 0.59% of 350,000 active; HEK293-RXFP1, relaxin-stimulated cAMP HTRF, 30 min; hits give low values;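 active = activity change of -60% or lower, but not beyond a set lower limit; inconclusive = change between -60% and -40%, or beyond the set limit; inactive = change above -40%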; note: % is set by controls: 0 for no effect and ±100 for the full control effect
Active calls of the source: *; u = inconclusive; x = no result shown; [ ] = remark or other dose. Unless noted, calls come from the whole dose curve; as a rule, active = well fitted curve in the direction sought with a large enough effect; inconclusive = small, poorly fitted or top-dose-only effect, or another doubt; inactive = no such curve, though single readings can be large; an effect the other way counts as inactive or inconclusive.

SMILES	Luc counter	gsp ag	miR-21 reporter	RXFP1 ag	gsp antag	RXFP1 antagonist
CO/N=C(\C(=O)N[C@@H]1C(=O)N2C(C(=O)O)=C(CSc3nc(=O)c(O)nn3C)CS[C@H]12)c1csc(N)n1	x	x	x	x	x	-23
CCCCC(O)/C=C(C)/C=C/C=C/C(=O)N1CCCC1=O (stereo not drawn)	x	x	x	x	x	-10
O=C(CSc1ccc2nnc(-c3ccccn3)n2n1)Nc1ccccc1	x	-20%[15.4 µM]	0%	23%	14%	2
COc1ccccc1NS(=O)(=O)c1cccc(NC(=O)Nc2ccc(Cl)cc2)c1	4%	17%	u	2%	28µM*	-14
O=C(O)Cc1ccccc1Oc1ccc(Cl)cc1Cl	x	x	x	x	x	-9
O=C(NNc1ccc([N+](=O)[O-])cc1[N+](=O)[O-])c1ccco1	x	1%	23%	-6%	35µM*	-8
CCOc1ccc(NC(=O)c2nccnc2CO)cc1	7.9µM*	19%	-38%	1%	7%	14
Cc1cccc(CCNc2ncnc3onc(-c4ccc(Cl)cc4)c23)c1	x	x	13%	-1%	x	x
CC(C)(C)c1nnc(NS(=O)(=O)c2ccc(N)cc2)s1	x	x	x	x	x	8
N#Cc1nc(-c2ccccc2F)oc1NC1CCCCC1	-4%	8%	-42%	5%	-16%	-60*
O=C(O)CCCNc1cc(N2CCC3(CC2)OCCO3)c2noc3c2c1C(=O)c1ccccc1-3	-23%	x	-41%	-5%	x	x
Cc1ccccc1OCCC(=O)OCC(=O)NCCNC(=O)COC(=O)CCOc1ccccc1C	x	5%[15.4 µM]	x	-1%	-1%	-73*
CCCNC(=O)c1nnsc1S(=O)(=O)c1ccc(Cl)cc1	-1%	7%[15.4 µM]	u	-3%	11%	-63*
COc1cc(OC)cc(C2=NC3(CCC(C)CC3)NC2=S)c1 (stereo not drawn)	4%	-17%[15.4 µM]	2%	1%	-11%	-108*
N#Cc1ccc(CS(=O)(=O)c2ccccc2)cc1	-1%	x	x	x	x	x
Cc1cc(CCCOc2c(C)cc(-c3noc(C(F)(F)F)n3)cc2C)on1	x	x	x	x	x	-29
CCN1CCN(c2nc3c(C)cccn3c(=O)c2/C=C(\C#N)C(=O)NCCOC)CC1	x	u	1%	25µM*	14%	6
COc1ccc(NC(=O)c2ccc(Cl)nc2)cc1S(=O)(=O)N1CCCCC1	-2%	-1%[15.4 µM]	22%	0%	32µM*	9
COc1ccccc1C(=O)NCCC(=O)Nc1nc2ccccc2[nH]1	x	9%[15.4 µM]	x	1%	-1%	-86*
Cc1cc(C)c2c(C)c(C(=O)N3CCC(c4nc5ccccc5s4)CC3)oc2c1	x	x	-9%	0%	x	-29
O=[N+]([O-])c1cccc(CSc2nnc3ccccn23)c1	-3%	26%[15.4 µM]	-10%	25µM*	x	3
O=C(Nc1cccc(Cl)c1Cl)C1CCCC1	x	-1%[15.4 µM]	x	x	4%	-16
CC(CNC(=O)C1CCN(C(=O)c2cc3sccc3n2C)CC1)c1ccccc1 (stereo not drawn)	x	x	14%	4%	x	-25
Cc1cccc(NC(=O)Cn2nc(C)c3nn(-c4ccc(Cl)cc4)c(C)c3c2=O)c1C	x	x	-6%	18%	x	-10
N#C/C(=N\Nc1ccc(Cl)cc1)C(=O)c1ccccc1	-5%	-3%[15.4 µM]	23%	-1%	28µM*	-16
SMILES	Luc counter	gsp ag	miR-21 reporter	RXFP1 ag	gsp antag	RXFP1 antagonist
CSC(=Nc1ccccc1)N=C(SCc1ccccc1)N(C)C	x	11%	x	x	2%	-100*
CC1(C)Cc2ccccc2-c2c1c(=O)n(Cc1ccccc1)c1nnnn21	-1%	u	-2%	0%	-17%	-8
Clc1ncnc2scc(-c3ccccc3)c12	-1%	28%	7%	1%	3%	4
S=c1[nH]cnc2scc(-c3ccccc3)c12	-1%	6%	-17%	2%	-4%	-73*
CC(C)[C@@H]1CC[C@@H](C)CC1=O	x	x	x	x	x	17
CCOc1ccc(Cn2c(-c3ccc(OCC)c(OC)c3)nc3ccccc32)cc1OC	x	x	-17%	28%	x	6
Cc1ccc(-c2noc(CN(C(=O)c3ccc(C(C)(C)C)cc3)C(C)C)n2)cc1	x	x	-6%	0%	x	x
COc1cc(C(=O)NCC(=O)N2CCN(S(=O)(=O)c3ccccc3)CC2)cc(OC)c1OC	x	-6%[15.4 µM]	x	0%	-9%	-64*
NC(=O)c1nsc(C(=O)N(c2ccc(Cl)cc2)C(C(=O)NCC2CCCO2)c2cccs2)c1N (stereo not drawn)	-2%	-16%	0%	2%	u	-62*
COc1ccccc1OCC(=O)NNC(=O)C1CCN(c2ncnc3sc(C)c(C)c23)CC1	x	28%	x	1%	-24%	-6
CCOc1ccc(/C=C2\SC(=O)N(CCNC(=O)C3COc4ccccc4O3)C2=O)cc1OC (stereo not drawn)	-1%	-5%	0%	-2%	28µM*	x
O=C1c2ccccc2-c2onc3c(N4CCN(CCO)CC4)cc(N4CCN(C(=O)c5ccco5)CC4)c1c23	x	-13%[15.4 µM]	12%	2%	18µM*	-32
CCOc1ccc2c(c1)c(=O)c(C(=O)c1ccccc1)cn2Cc1ccccc1	x	x	10%	0%	x	x
Cc1ccc(C)c(N2CCN(C(c3ccccc3)c3nnc(-c4ccccc4F)o3)CC2)c1 (stereo not drawn)	x	x	-3%	4%	x	-29
Cc1ccc(CN(Cc2ccco2)C(=O)COc2ccc(C)c(C)c2)cc1	x	x	-14%	0%	x	x
Fc1ccc(NCc2cn3ccccc3n2)cc1	11µM*	-25%	-48%	0%	-8%	5
CCCc1ncc(C(=O)O)s1	x	x	x	x	x	0
Cc1cccc(OCC(=O)N2CCN(c3nnc(-c4ccccc4)c4ccccc34)CC2)c1	x	-5%	22%	0%	u	-16
O=C(c1ccncc1)c1ccc(N2CCN(C3CC(=O)N(Cc4cccs4)C3=O)CC2)cc1 (stereo not drawn)	2%	-6%	30%	3%	35µM*	-8
Fc1ccc(NC(=S)NC2CCN(Cc3ccccc3)CC2)cc1	2%	-1%	6%	0%	-3%	-6
CCOc1ncc(F)c(=O)[nH]1	x	x	x	x	x	6
CC(C)Cn1c(=O)c2sccc2n2c(CCCC(=O)Nc3ccc(Cl)cc3)nnc12	x	x	-2%	3%	x	0
Cc1ccc(S(=O)(=O)O[C@H]2CC(C(C)(C)C)CC[C@@H]2c2ccccc2)cc1 (stereo partly drawn)	-5%[7.66 µM]	x	x	x	x	x
